We go through seven compounds from PubChem BioAssay (NCI).

Structures are written as SMILES. Compounds without any hit were thinned out: in the full panel of roughly 83,000, 20% have a hit.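 Note: values are percent growth. 100 is the growth of untreated cells, values between 100 and 0 indicate rising inhibition; between -100 and 0 indicates cell death.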 Unmarked numbers belong to inactive results. The source made the active and inactive calls. The calls were made as follows: active = growth percent below 10; inactive = the rest.

Some test systems named below: EKVX NSCLC; SN12C renal; UO-31 renal; TK-10 renal; ACHN renal; CAKI-1 renal; A498 renal; CCRF-CEM leukemia; MOLT-4 leukemia; SR leukemia; RPMI-8226 leukemia; OVCAR-8 ovarian; OVCAR-5 ovarian; OVCAR-4 ovarian; SK-OV-3 ovarian; IGROV1 ovarian; OVCAR-3 ovarian; HS 578T breast; NCI/ADR-RES ovarian; T-47D breast.
Holding throughout (test): NCI-60 one-dose screen, 48 h (100 = growth as untreated, 0 = no growth, -100 = all killed)
What all share (settings): 10 µM unless noted

Take `CCN1C(=S)N(CC)C2C1N=C(SC)N2/N=C/C=C/c1ccccc1[N+](=O)[O-]` (stereo not given): the growth in the experiment on EKVX NSCLC is 93.6%; with SN12C renal, 91.8%; in the experiment with UO-31 renal, 94.8%; in the experiment with TK-10 renal it was 125%; with ACHN renal, 78.1%; in the experiment with CAKI-1 renal it was 76.5%. Besides, the growth with A498 renal was 111%; in the experiment with CCRF-CEM leukemia, 93.1%; in the experiment with MOLT-4 leukemia, 82.1%; in the experiment on SR leukemia it was 75%; in the experiment on RPMI-8226 leukemia it was 83.4%; with OVCAR-8 ovarian it was 84.7%. The growth was 98.2% with OVCAR-5 ovarian; 83.6% in the experiment with OVCAR-4 ovarian; 109% with SK-OV-3 ovarian; 106% with IGROV1 ovarian; 121% with OVCAR-3 ovarian; 88.1% in the experiment on HS 578T breast. Also, the growth in the experiment with NCI/ADR-RES ovarian is 94.3%; in the experiment with T-47D breast, 88.4%.

In the case of `Fc1ccc(-c2cc3nc(C(Cl)Cl)nc(-c4ccc(Cl)cc4)n3n2)cc1`, the growth in the experiment with EKVX NSCLC was 5.99% (active); in the experiment with SN12C renal it was 53.3%; in the experiment with UO-31 renal, 27.4%; in the experiment on TK-10 renal it was 17.3%; in the experiment with ACHN renal, -63.6% (active); in the experiment on CAKI-1 renal, -23.3% (active). Besides, the growth with A498 renal is -38.8% (active); in the experiment on CCRF-CEM leukemia, 56.8%; in the experiment with MOLT-4 leukemia, 19.3%; in the experiment with SR leukemia it was 3.51% (active); in the experiment with RPMI-8226 leukemia, 10.9%; with OVCAR-8 ovarian it was 19%. Also, the growth in the experiment on OVCAR-5 ovarian was -4.91% (active); in the experiment with OVCAR-4 ovarian, -9.93% (active); with SK-OV-3 ovarian, -16.6% (active); with IGROV1 ovarian, 44.5%; in the experiment on OVCAR-3 ovarian, -31.9% (active); with HS 578T breast it was 8.56% (active). In addition, the growth is 20.3% in the experiment on NCI/ADR-RES ovarian and 37.4% in the experiment on T-47D breast.

For `CCCC(=O)NC(c1ccc2c(c1)OC(F)(F)O2)c1cc(C)c2cccnc2c1O` (stereo not given), the growth with EKVX NSCLC is 23.1%; in the experiment with SN12C renal, 19.4%; with UO-31 renal, 6.46% (active); in the experiment on TK-10 renal, 54.8%; in the experiment with ACHN renal, 6.71% (active); in the experiment on CAKI-1 renal it was 12.8%. For the same compound, the growth in the experiment with A498 renal is 6.01% (active); in the experiment with CCRF-CEM leukemia it was 9.16% (active); with MOLT-4 leukemia, 15.3%; in the experiment on SR leukemia, 13%; with RPMI-8226 leukemia it was 29.1%; in the experiment on OVCAR-8 ovarian it was 14.3%. For the same compound, the growth with OVCAR-5 ovarian was 42%; in the experiment on OVCAR-4 ovarian it was 33.7%; with SK-OV-3 ovarian it was 9.65% (active); in the experiment on IGROV1 ovarian, 12.7%; in the experiment on OVCAR-3 ovarian, 24.8%; in the experiment with HS 578T breast, 38.5%. Besides, the growth was 18.8% in the experiment with NCI/ADR-RES ovarian and 23.9% in the experiment with T-47D breast.

As to `COc1ccc(/C=N/Nc2ccnc3cc(Cl)ccc23)cc1Cl`, the growth in the experiment on EKVX NSCLC is 12.2%; with SN12C renal it was -70.8% (active); in the experiment with UO-31 renal it was -90% (active); in the experiment on TK-10 renal it was -81.6% (active); in the experiment with ACHN renal, -99.8% (active); with CAKI-1 renal, -83.5% (active). The growth in the experiment on A498 renal was 36.7%; in the experiment with CCRF-CEM leukemia, -19.8% (active); with MOLT-4 leukemia, -25.3% (active); with SR leukemia, -9.69% (active); with RPMI-8226 leukemia, -37.8% (active); with OVCAR-8 ovarian, -57.6% (active). The growth was -71.9% (active) with OVCAR-5 ovarian; -60.7% (active) with OVCAR-4 ovarian; 123% in the experiment on SK-OV-3 ovarian; -59.5% (active) in the experiment with IGROV1 ovarian; -92.2% (active) with OVCAR-3 ovarian; -53.5% (active) with HS 578T breast. Moreover, the growth is 0.936% (active) in the experiment on NCI/ADR-RES ovarian and -62% (active) with T-47D breast.

Consider `CCCCCCNC(=O)Oc1ccc(/C(=C(/C)c2ccccc2)c2ccc(OCCN3CCCCCC3)cc2)cc1`, for which the growth in the experiment with EKVX NSCLC is 64.2%; in the experiment with SN12C renal, 42.8%; in the experiment on UO-31 renal it was 28.9%; in the experiment with TK-10 renal it was 104%; in the experiment with ACHN renal, 69.3%; in the experiment with CAKI-1 renal, 35.9%. Further, the growth in the experiment on A498 renal is 78.7%; in the experiment with CCRF-CEM leukemia it was 16.3%; with MOLT-4 leukemia it was 4.41% (active); in the experiment on SR leukemia it was -37.4% (active); in the experiment with RPMI-8226 leukemia it was -27.7% (active); in the experiment on OVCAR-8 ovarian it was 66.1%. Besides, the growth with OVCAR-5 ovarian is 69.3%; in the experiment with OVCAR-4 ovarian, 49.7%; in the experiment with SK-OV-3 ovarian it was 98.7%; in the experiment with IGROV1 ovarian, 51.4%; in the experiment with OVCAR-3 ovarian, 48.9%; with HS 578T breast, 51.4%. The growth in the experiment with NCI/ADR-RES ovarian is 64.5%; with T-47D breast, 21.6%.

As to `O=c1[nH]c2ccc(Cl)cc2cc1CSc1ccccc1Nc1nccc(-c2ccc(Cl)cc2)n1`, the growth with EKVX NSCLC was 80.5%; in the experiment with SN12C renal it was 87.1%; in the experiment on UO-31 renal, 81.2%; in the experiment with TK-10 renal it was 128%; in the experiment on ACHN renal, 95.7%; in the experiment with CAKI-1 renal, 82.5%. Besides, the growth in the experiment with A498 renal is 88.1%; with CCRF-CEM leukemia, 90.6%; with MOLT-4 leukemia, 60.9%; in the experiment with SR leukemia it was 77.2%; in the experiment with RPMI-8226 leukemia it was 84%; in the experiment with OVCAR-8 ovarian, 96.5%. Further, the growth in the experiment on OVCAR-5 ovarian is 114%; in the experiment with OVCAR-4 ovarian, 89%; in the experiment on SK-OV-3 ovarian, 122%; with IGROV1 ovarian it was 82.7%; in the experiment with OVCAR-3 ovarian, 89.3%; in the experiment on HS 578T breast it was 91.2%. Further, the growth with NCI/ADR-RES ovarian was 117%; with T-47D breast it was 84.8%.

On to `CN1CCN(Cc2ccc(NC(=O)c3cncc(C#Cc4cnc5ccc(N6CCSCC6)nn45)c3)cc2C(F)(F)F)CC1`, for which the growth was -47.1% (active) with EKVX NSCLC; -69.5% (active) in the experiment with SN12C renal; -11.5% (active) with UO-31 renal; -25.9% (active) with TK-10 renal; -91.4% (active) with ACHN renal; -26.7% (active) in the experiment with CAKI-1 renal. Also, the growth is -81.9% (active) with A498 renal; 3.28% (active) in the experiment with CCRF-CEM leukemia; 4.9% (active) with MOLT-4 leukemia; -31.9% (active) with SR leukemia; -7.39% (active) with RPMI-8226 leukemia; -67.7% (active) in the experiment with OVCAR-8 ovarian. For the same compound, the growth with OVCAR-5 ovarian was -22.4% (active); in the experiment with OVCAR-4 ovarian, -13.7% (active); with SK-OV-3 ovarian, -19.8% (active); in the experiment with IGROV1 ovarian, -9.25% (active); with OVCAR-3 ovarian, -59.6% (active); in the experiment on HS 578T breast, -24.7% (active). For the same compound, the values for the growth in the experiment on NCI/ADR-RES ovarian and in the experiment with T-47D breast were -11.6% (active) and 34.1%, respectively.
